# Results published in PubChem BioAssay (EPA / NIEHS).
# “And” between values parts separate entries of the source, which are not always exact repeats. Equal entries are not always repeated. Results filed as inconclusive are left out. The source made the active and inactive calls. The calls were made as follows, unless noted: active = hit-call score of the fitted dose curve at least 0.9, where 1 is the maximum; inconclusive = response in the unintended direction; inactive = score below 0.9.
# How the values were obtained:
# [1] = system: DIO1 (gene 1733); assay: CCTE_GLTED_hDIO1: CCTE's human Deiodinase 1 (DIO1) Inhibition Assay, Great Lakes Toxicology and Ecology Division (GLTED) Lab (AID 2283987);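 also: isolated human DIO1 enzyme in a cell-free setup rather than cells; enzyme activity read as free iodide liberated from substrate via Sandell-Kolthoff colorimetry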
# In short: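 Chemicals are tested on human DIO1 without cells for 3 h. Uninhibited enzyme frees iodide, which speeds cerium(IV) reduction by arsenic and is read by spectrophotometry.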
# [2] = CEETOX_H295R_PROG_noMTC: CeeTox H295R High-throughput Steroidogenesis Assay for Progesterone (PROG), maximum tolerated concentration (MTC) filtered results only (AID 2283920; active = hit-call score of the fitted dose curve at least 0.9, where 1 is the maximum; inactive = score below 0.9); conditions: actives raise or lower the signal
# In short: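 H295R human adrenal cells were prestimulated 48 h with 10 uM forskolin, then exposed 48 h to test chemical (0.1% DMSO final). Progesterone in medium was quantified by HPLC-MS/MS; bidirectional fitting versus DMSO, concentrations not MTC-filtered.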
# [3] = CEETOX_H295R_ESTRONE_noMTC: CeeTox H295R High-throughput Steroidogenesis Assay for Estrone, maximum tolerated concentration (MTC) filtered results only (AID 2283921; active = hit-call score of the fitted dose curve at least 0.9, where 1 is the maximum; inactive = score below 0.9); conditions: actives raise or lower the signal
# In short: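 H295R cells prestimulated 48 h with 10 uM forskolin, then exposed 48 h to chemical in 0.1% DMSO; medium estrone measured by HPLC-MS/MS after MTBE extraction and dansyl derivatization, fitted bidirectionally versus DMSO without MTT-based MTC filtering.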
# [4] = CEETOX_H295R_TESTO_noMTC: CeeTox H295R High-throughput Steroidogenesis Assay for Testosterone (TESTO), maximum tolerated concentration (MTC) filtered results only (AID 2283924; active = hit-call score of the fitted dose curve at least 0.9, where 1 is the maximum; inactive = score below 0.9); conditions: actives raise or lower the signal
# In short: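 H295R cells prestimulated 48 h with 10 uM forskolin, then exposed 48 h to chemicals in 0.1% DMSO final. Testosterone in medium quantified by MTBE extraction and HPLC-MS/MS; bidirectional fit versus DMSO, concentrations […] filtered by MTT-based maximum tolerated concentration.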
# [5] = target: Nucleoli Translocation, AR (gene 367) (UniProt P10275); assay: UPITT_HCI_U2OS_AR_TIF2_Nucleoli_Antagonist: University of Pittsburgh U2OS Androgen Receptor-Transcriptional Intermediary Factor 2 (AR-TIF2) Antagonism High Content Imaging Assay for Nucleoli Translocation (AID 2283997)
# In short: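 U2OS cells expressing RFP-tagged human AR and GFP-tagged TIF2 were imaged by high-content fluorescence microscopy for red AR signal in the nucleolar region. Compounds were screened at 20 uM final (0.2% DMSO), with activity fitted relative to DHT as baseline.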
# [6] = target: Nucleoli Translocation, AR (gene 367) (UniProt P10275); assay: UPITT_HCI_U2OS_AR_TIF2_Nucleoli_Agonist: University of Pittsburgh U2OS Androgen Receptor-Transcriptional Intermediary Factor 2 (AR-TIF2) Agonism High Content Imaging Assay for Nucleoli Translocation (AID 2283998)
# In short: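 High-content images quantify nucleolar accumulation of RFP-fused AR in cells also expressing GFP-TIF2; the endpoint is fitted as signal gain versus DMSO controls across final concentrations of 0.195 to 50 uM.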
# [7] = target: Ratio of Nucleoli Translocation and Cytoplasm, AR (gene 367) (UniProt P10275); assay: UPITT_HCI_U2OS_AR_TIF2_Nucleoli_Cytoplasm_Ratio_Antagonist: University of Pittsburgh U2OS Androgen Receptor-Transcriptional Intermediary Factor 2 (AR-TIF2) Antagonism High Content Imaging Assay for Ratio of Nucleoli Translocation and Cytoplasm (AID 2283999);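 also: antagonists lower the DHT-driven ratio of nucleolar to cytoplasmic red signal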
# In short: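 U2OS cells expressing RFP-tagged human AR and GFP-tagged TIF2; compounds tested at 20 uM final (0.2% DMSO) in primary screen, 0.195–50 uM (0.5% DMSO) for concentration response. Readout: nucleolar-to-cytoplasmic red fluorescence ratio by high-content imaging, fitted relative to DHT.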
# [8] = target: Ratio of Nucleoli Translocation and Cytoplasm, AR (gene 367) (UniProt P10275); assay: UPITT_HCI_U2OS_AR_TIF2_Nucleoli_Cytoplasm_Ratio_Agonist: University of Pittsburgh U2OS Androgen Receptor-Transcriptional Intermediary Factor 2 (AR-TIF2) Agonism High Content Imaging Assay for Ratio of Nucleoli Translocation and Cytoplasm (AID 2284000);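 also: hits raise the red nucleolar to cytoplasm ratio above vehicle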
# In short: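 U2OS cells expressing RFP-tagged human AR and GFP-tagged TIF2 were imaged by high-content fluorescence microscopy. The endpoint is the ratio of nucleolar to cytoplasmic red fluorescence, fitted for gain of signal relative to DMSO. Concentration-response spanned 0.195 to 50 uM final (0.5% DMSO).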
# [9] = CCTE_Simmons_MITO_basal_resp_rate: CCTE's HepG2 Seahorse XF Respirometric Screening Assay at Basal Respiratory State, Simmons Lab (AID 2284001; active = hit-call score of the fitted dose curve at least 0.9, where 1 is the maximum; inactive = score below 0.9); conditions: actives raise or lower the signal
# In short: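 HepG2 cells were given test chemicals at 7 concentrations, 125 nM to 100 uM final, and oxygen consumption rate was read every 6 min (3 min mix, 3 min measure) over 72 min. Basal-phase OCR was fitted bidirectionally against DMSO.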
# [10] = target: Thyroid hormone receptor alpha (Rattus norvegicus) + Thyroid hormone receptor beta (Rattus norvegicus) (UniProt P18113+P63059); assay: TOX21_TR_LUC_GH3_Agonist_Followup: Tox21 GH3 Thyroid Hormone Receptor Agonism Luciferase Follow-Up Assay (AID 2283939)
# In short: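 Rat GH3 cells (1,500/well) in serum-free assay medium, treated with 15-point series, 92 uM to 5 nM final, for 24 h at 37C. Luciferase via ONE-Glo luminescence; gain of signal fitted against DMSO, T3 positive control.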
# [11] = target: THRA (gene 7067) (UniProt P10827); assay: TOX21_TRA_COA_Agonist_Followup_ratio: Tox21 Thyroid Hormone Receptor alpha Agonism through Coactivator Recruitment Follow-Up Assay, Ratio (AID 2283948; active = hit-call score of the fitted dose curve at least 0.9, where 1 is the maximum; inactive = score below 0.9)
# In short: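 Agonist-mode biochemical TR-FRET with TRα LBD and SRC-2 coactivator peptide; activity expressed as percent of T3 response over DMSO baseline.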
# [12] = target: THRB (gene 7068) (UniProt P10828); assay: TOX21_TRB_BLA_Agonist_Followup_ratio: Tox21 Thyroid Hormone Receptor beta Agonism Beta-lactamase (BLA) Follow-Up Assay, Ratio (AID 2283954)
# In short: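 Human TRβ LBD–GAL4 DBD fusion in GeneBLAzer UAS-bla HEK293T cells; 11 concentrations in triplicate, 18 h at 37°C/5% CO2, T3 as agonist control. CCF4-AM substrate 2 h at room temperature; 460:530 nm ratio fitted for gain of signal versus DMSO.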
# [13] = target: THRB (gene 7068) (UniProt P10828); assay: TOX21_TRB_COA_Agonist_Followup_ratio: Tox21 Thyroid Hormone Receptor beta Agonism through Coactivator Recruitment Follow-Up Assay, Ratio (AID 2283963; active = hit-call score of the fitted dose curve at least 0.9, where 1 is the maximum; inactive = score below 0.9)
# In short: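 Cell-free TR-FRET coactivator recruitment: GST-tagged TRβ LBD (5.0 nM) with 0.10% BSA incubated with compound, then fluorescein-SRC-2 peptide (200 nM) and Tb-anti-GST antibody (2 nM) added. 520:495 nm ratio normalized to DMSO (0%) and T3 (100%).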
# [14] = target: Retinoic acid receptor RXR-alpha (Homo sapiens) (UniProt P19793); assay: TOX21_TR_RXR_BLA_Agonist_Followup_ratio: Tox21 Thyroid Hormone Receptor beta Retinoid X Receptor alpha (RXRa) Agonism Beta-lactamase (BLA) Follow-Up Assay, Ratio (AID 2283968)
# In short: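 RXRa-UAS-bla HEK293T cells (GAL4 beta-lactamase reporter) were treated with compounds at 11 concentrations in triplicate for 16 h at 37C/5% CO2, then loaded with CCF4-AM substrate for 2 h at room temperature; activity is the 460:530 nm ratio versus DMSO baseline.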
# [15] = TOX21_TR_RXR_BLA_Agonist_Followup_viability: Viability Assessment in the Tox21 Thyroid Hormone Receptor beta Retinoid X Receptor alpha (RXRa) Agonism Beta-lactamase (BLA) Follow-Up Assay (AID 2283970)
# In short: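 RXRa-UAS-bla HEK293T cells seeded at 2,500/well in phenol red-free DMEM with 2% charcoal-stripped FBS, exposed to compound 16h at 37C/5% CO2 in qHTS. Viability read by CellTiter-Glo ATP luminescence; bidirectional fitting against DMSO baseline, signal loss indicating cytotoxicity.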
# [16] = target: THRB (gene 7068) (UniProt P10828); assay: TOX21_TRB_BLA_Antagonist_Followup_ratio: Tox21 Thyroid Hormone Receptor beta Antagonism Beta-lactamase (BLA) Follow-Up Assay, Ratio (AID 2283958)
# In short: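 GAL4-DBD/human TRβ-LBD fusion in GeneBLAzer UAS-bla HEK293T cells, 3,000 cells/well in phenol red-free DMEM with 2% charcoal-stripped FBS; compounds at 11 concentrations in triplicate, 18 h at 37C. CCF4-AM substrate 2 h, 460:530 nm ratio relative to DMSO.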
# [17] = TOX21_TRB_BLA_Antagonist_Followup_viability: Viability Assessment in the Tox21 Thyroid Hormone Receptor beta Antagonism Beta-lactamase (BLA) Follow-Up Assay (AID 2283961)
# In short: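 In the same wells as the reporter read, cell health was gauged by CellTiter-Glo ATP luminescence, with signal loss indicating reduced viability. Cells had been exposed to test compounds for 18 h.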
# [18] = target: THRB (gene 7068) (UniProt P10828); assay: TOX21_TRB_COA_Antagonist_Followup_ratio: Tox21 Thyroid Hormone Receptor beta Antagonism through Coactivator Recruitment Follow-Up Assay, Ratio (AID 2283967)
# In short: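 Cell-free TR-FRET coactivator recruitment with GST-tagged TRβ LBD (5.0 nM) and fluorescein-labeled SRC-2 peptide (200 nM) detected by terbium anti-GST antibody (2 nM). The 520:495 nm emission ratio was normalized to DMSO (0%) and T3 (100%).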
# [19] = target: Retinoic acid receptor RXR-alpha (Homo sapiens) (UniProt P19793); assay: TOX21_TR_RXR_BLA_Antagonist_Followup_ratio: Tox21 Thyroid Hormone Receptor beta Retinoid X Receptor alpha (RXRa) Antagonism Beta-lactamase (BLA) Follow-Up Assay, Ratio (AID 2283972)
# In short: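 Compounds were tested in triplicate at 11 concentrations on RXRa-bla HEK293T cells for 16 h. Substrate cleavage ratio, normalized to DMSO, gave the endpoint.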
# [20] = TOX21_TR_RXR_BLA_Antagonist_Followup_viability: Viability Assessment in the Tox21 Thyroid Hormone Receptor beta Retinoid X Receptor alpha (RXRa) Antagonism Beta-lactamase (BLA) Follow-Up Assay (AID 2283979)
# In short: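 RXRa-UAS-bla HEK293T cells seeded 2,500/well in phenol red-free DMEM with 2% charcoal-stripped FBS, attached 5 h, then exposed to compounds at 11 concentrations in triplicate for 16 h at 37C/5% CO2. Viability read by CellTiter-Glo ATP luminescence; bidirectional fit versus DMSO.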
# Chain of THRB (gene 7068) (P10828 whole entry, looked up, the tested form may be a part): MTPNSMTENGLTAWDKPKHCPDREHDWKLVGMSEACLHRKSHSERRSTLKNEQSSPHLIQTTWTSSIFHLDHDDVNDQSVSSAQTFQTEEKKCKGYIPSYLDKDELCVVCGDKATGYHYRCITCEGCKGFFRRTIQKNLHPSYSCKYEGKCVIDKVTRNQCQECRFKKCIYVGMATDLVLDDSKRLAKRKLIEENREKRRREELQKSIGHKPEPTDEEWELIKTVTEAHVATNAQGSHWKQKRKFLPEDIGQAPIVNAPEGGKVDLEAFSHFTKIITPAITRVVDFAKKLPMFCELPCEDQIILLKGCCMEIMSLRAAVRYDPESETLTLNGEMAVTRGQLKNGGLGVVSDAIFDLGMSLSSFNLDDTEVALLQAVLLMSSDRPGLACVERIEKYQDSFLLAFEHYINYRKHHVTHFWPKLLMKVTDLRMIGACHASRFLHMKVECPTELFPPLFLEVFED
# Chain of Nucleoli Translocation, AR (gene 367) (P10275 whole entry, looked up, the tested form may be a part): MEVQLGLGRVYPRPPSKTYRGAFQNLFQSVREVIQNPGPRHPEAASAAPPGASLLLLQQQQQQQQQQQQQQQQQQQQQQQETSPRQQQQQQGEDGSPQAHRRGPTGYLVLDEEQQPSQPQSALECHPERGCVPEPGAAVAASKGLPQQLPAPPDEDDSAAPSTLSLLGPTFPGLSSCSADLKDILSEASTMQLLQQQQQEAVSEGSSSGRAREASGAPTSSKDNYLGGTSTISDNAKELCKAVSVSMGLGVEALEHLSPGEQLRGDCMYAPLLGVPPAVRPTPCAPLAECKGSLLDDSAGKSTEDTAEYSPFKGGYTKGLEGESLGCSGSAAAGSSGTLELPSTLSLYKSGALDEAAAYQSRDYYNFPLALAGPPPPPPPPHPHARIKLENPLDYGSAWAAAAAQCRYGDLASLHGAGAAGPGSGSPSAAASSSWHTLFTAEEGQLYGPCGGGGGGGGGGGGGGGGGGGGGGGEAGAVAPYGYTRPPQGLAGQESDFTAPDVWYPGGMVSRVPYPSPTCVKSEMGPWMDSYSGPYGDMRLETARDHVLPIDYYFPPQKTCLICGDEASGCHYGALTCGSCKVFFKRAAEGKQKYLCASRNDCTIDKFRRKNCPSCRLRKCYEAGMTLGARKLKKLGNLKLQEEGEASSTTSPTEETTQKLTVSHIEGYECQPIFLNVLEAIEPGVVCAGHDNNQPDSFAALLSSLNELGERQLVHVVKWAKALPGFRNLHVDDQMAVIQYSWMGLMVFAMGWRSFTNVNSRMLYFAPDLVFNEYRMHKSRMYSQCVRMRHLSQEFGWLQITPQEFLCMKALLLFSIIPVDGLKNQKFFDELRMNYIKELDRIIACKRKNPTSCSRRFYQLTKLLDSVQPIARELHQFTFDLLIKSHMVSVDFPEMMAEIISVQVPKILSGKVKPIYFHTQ
# Chain of Ratio of Nucleoli Translocation and Cytoplasm, AR (gene 367) (P10275 whole entry, looked up): as the sequence (P10275 whole entry, looked up, the tested form may be a part) above
# Chain of Retinoic acid receptor RXR-alpha (Homo sapiens) (P19793 whole entry, looked up, the tested form may be a part): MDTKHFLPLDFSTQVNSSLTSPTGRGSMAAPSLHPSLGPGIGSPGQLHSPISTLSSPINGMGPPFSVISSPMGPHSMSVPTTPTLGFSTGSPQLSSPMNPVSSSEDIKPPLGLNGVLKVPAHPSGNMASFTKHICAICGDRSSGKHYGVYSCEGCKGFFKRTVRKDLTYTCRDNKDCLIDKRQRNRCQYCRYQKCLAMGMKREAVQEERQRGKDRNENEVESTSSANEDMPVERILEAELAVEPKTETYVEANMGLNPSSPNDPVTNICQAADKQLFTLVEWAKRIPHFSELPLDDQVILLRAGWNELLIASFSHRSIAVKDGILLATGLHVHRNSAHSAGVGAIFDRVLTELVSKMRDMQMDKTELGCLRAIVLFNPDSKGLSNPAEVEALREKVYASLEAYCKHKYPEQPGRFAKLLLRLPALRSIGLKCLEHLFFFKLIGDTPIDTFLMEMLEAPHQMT
# Chain of THRA (gene 7067) (P10827 whole entry, looked up, the tested form may be a part): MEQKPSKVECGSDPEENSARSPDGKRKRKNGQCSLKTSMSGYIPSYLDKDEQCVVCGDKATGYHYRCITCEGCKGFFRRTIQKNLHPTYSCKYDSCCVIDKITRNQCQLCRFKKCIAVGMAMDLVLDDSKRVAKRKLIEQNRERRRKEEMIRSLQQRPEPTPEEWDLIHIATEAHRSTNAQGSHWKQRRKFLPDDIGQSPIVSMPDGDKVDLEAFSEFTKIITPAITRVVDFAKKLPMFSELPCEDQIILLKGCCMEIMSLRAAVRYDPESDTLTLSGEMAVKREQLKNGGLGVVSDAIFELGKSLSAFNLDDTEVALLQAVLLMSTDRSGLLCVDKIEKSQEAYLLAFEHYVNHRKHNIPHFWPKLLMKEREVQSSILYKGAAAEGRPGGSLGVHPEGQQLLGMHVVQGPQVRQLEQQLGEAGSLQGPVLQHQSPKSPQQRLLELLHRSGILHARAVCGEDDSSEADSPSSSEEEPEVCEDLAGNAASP
# Chain of Thyroid hormone receptor alpha (Rattus norvegicus) + Thyroid hormone receptor beta (Rattus norvegicus) (P63059 whole entry, looked up): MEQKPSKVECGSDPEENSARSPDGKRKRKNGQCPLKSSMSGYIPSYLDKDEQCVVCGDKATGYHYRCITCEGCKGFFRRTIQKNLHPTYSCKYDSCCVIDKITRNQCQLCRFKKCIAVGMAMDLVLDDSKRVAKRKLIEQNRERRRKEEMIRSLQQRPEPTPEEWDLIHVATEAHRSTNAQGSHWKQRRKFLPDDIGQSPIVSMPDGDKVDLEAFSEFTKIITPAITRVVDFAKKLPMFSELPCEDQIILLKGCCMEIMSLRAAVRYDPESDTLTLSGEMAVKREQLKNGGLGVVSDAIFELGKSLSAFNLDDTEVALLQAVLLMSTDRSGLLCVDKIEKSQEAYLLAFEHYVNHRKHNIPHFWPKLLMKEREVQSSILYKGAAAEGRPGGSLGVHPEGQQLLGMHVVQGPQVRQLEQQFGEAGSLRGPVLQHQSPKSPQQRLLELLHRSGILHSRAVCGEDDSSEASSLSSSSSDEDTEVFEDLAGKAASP
# Chain of Thyroid hormone receptor alpha (Rattus norvegicus) + Thyroid hormone receptor beta (Rattus norvegicus) (P18113 whole entry, looked up): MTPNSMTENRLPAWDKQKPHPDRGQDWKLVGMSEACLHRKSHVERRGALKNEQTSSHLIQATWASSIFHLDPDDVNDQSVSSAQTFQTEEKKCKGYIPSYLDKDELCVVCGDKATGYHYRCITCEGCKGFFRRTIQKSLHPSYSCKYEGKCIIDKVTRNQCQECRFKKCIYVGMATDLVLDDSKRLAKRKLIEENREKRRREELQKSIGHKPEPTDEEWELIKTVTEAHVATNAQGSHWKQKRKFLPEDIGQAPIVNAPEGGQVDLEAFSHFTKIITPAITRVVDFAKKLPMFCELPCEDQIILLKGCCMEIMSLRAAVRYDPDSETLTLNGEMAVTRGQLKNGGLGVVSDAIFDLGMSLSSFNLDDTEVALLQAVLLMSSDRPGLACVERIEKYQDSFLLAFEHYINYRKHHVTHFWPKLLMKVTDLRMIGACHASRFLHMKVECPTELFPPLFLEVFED
structure (smiles),measurement,setting,value
CCCCCCCCOC(=O)c1ccc(O)cc1,AC50,[1],86.4 µM (active)
COC(=O)c1cccc(C(=O)OC)c1,outcome,[2],inactive
same,outcome,[3],inactive
same,outcome,[4],inactive
same,outcome,[5],inactive
same,outcome,[6],inactive
same,outcome,[7],inactive
CC(=O)N(C)C,outcome,[5],inactive
same,outcome,[8],inactive
CCOc1ccc(NC(C)=O)cc1,outcome,[5],inactive
same,outcome,[6],inactive
same,outcome,[7],inactive
same,outcome,[8],inactive
COc1cc(OC)c2ccc(=O)oc2c1,outcome,[2],inactive
same,outcome,[3],inactive
same,outcome,[4],inactive
same,outcome,[5],inactive
same,outcome,[7],inactive
CCCCCCCCCCOC(=O)c1ccccc1C(=O)OCCCCCCCC,AC50,[2],39.1 µM (active)
same,outcome,[3],inactive
same,AC50,[4],43 µM (active)
same,outcome,[5],inactive
same,outcome,[6],inactive
same,outcome,[8],inactive
COC(=O)C(C)Oc1ccc(Oc2ncc(C(F)(F)F)cc2Cl)cc1 (configuration not stated),AC50,[2],35.1 µM (active)
same,AC50,[3],27.9 µM (active)
COC(=O)c1ccc(C(=O)OC)cc1,outcome,[3],inactive
CC(C)(C)c1cccc(O)c1,outcome,[5],inactive
same,AC50,[6],30.6 µM (active)
same,outcome,[7],inactive
same,AC50,[8],50 µM (active)
CCCCCC1C(=O)CCC1CC(=O)OC (configuration not stated),outcome,[2],inactive
CCO[Si](CC)(OCC)OCC,outcome,[5],inactive
same,outcome,[6],inactive
same,outcome,[7],inactive
same,outcome,[8],inactive
CC1=CCC(C(C)(C)O)CC1 (configuration not stated),outcome,[8],inactive
CCCCCCOc1ccc(O)cc1,AC50,[5],50 µM (active)
same,AC50,[6],27.7 µM (active)
same,AC50,[7],90 µM (active)
same,AC50,[8],23.9 µM (active)
CC1COC(=O)O1 (configuration not stated),outcome,[5],inactive
same,outcome,[6],inactive
same,outcome,[8],inactive
C[C@]12CC[C@@H]3c4ccc(O)cc4CC[C@H]3[C@@H]1CC[C@@H]2O,AC50,[9],27.1 µM (active)
CCCCCCC(C)O (configuration not stated),outcome,[10],inactive
same,outcome,[11],inactive
same,outcome,[12],inactive
same,outcome,[13],inactive
same,outcome,[14],inactive
same,outcome,[15],inactive
OC[C@H]1O[C@@H](O[C@H]2[C@H](O)[C@@H](O)[C@H](O)O[C@@H]2CO)[C@H](O)[C@@H](O)[C@H]1O,outcome,[5],inactive
same,outcome,[7],inactive
CCC(C)(C)C1CCC(=O)CC1,outcome,[5],inactive
same,outcome,[6],inactive
same,outcome,[7],inactive
same,outcome,[8],inactive
C#C[C@]1(O)CC[C@H]2[C@@H]3CCc4cc(O)ccc4[C@H]3CC[C@@]21C,AC50,[16],38.3 µM (active)
same,outcome,[17],inactive
same,outcome,[18],inactive
same,AC50,[19],38.3 µM (active)
same,outcome,[20],inactive
same,AC50,[9],33.4 µM (active)
CC(CCO)CC(C)(C)C (configuration not stated),outcome,[5],inactive
same,outcome,[6],inactive
same,outcome,[7],inactive
same,outcome,[8],inactive
CC/C(=C(\c1ccccc1)c1ccc(OCCN(C)C)cc1)c1ccccc1,AC50,[1],56.9 µM (active) and 72.6 µM (active)
same,outcome,[9],inactive
c1ccc2c(c1)-c1ccc3ccc4cccc5cc-2c1c3c45,AC50,[5],15.4 µM (active)
same,outcome,[6],inactive
same,outcome,[7],inactive
same,outcome,[8],inactive
CC(C)(C)c1ccc(S)cc1,AC50,[1],16.3 µM (active)
CC(C)(CO)CO,outcome,[6],inactive
same,outcome,[8],inactive
CC(=O)OC/C=C(C)/C=C/C=C(C)/C=C/C1=C(C)CCCC1(C)C,AC50,[2],34 µM (active)
same,outcome,[3],inactive
O=C(O)C1=NN(c2ccc(S(=O)(=O)O)cc2)C(=O)C1,AC50,[1],57.6 µM (active)
FC(F)(F)c1ccc(Cl)c(Cl)c1,outcome,[5],inactive
same,outcome,[7],inactive
same,outcome,[8],inactive
